Test results taken from PubChem BioAssay (NCATS).
Results filed as inconclusive are left out. The source made the active and inactive calls. Calls come from the whole dose curve; as a rule, active = well fitted curve in the direction sought with a large enough effect; inconclusive = small, poorly fitted or top-dose-only effect, or another doubt; inactive = no such curve, though single readings can be large; an effect the other way counts as inactive or inconclusive.

Tests used:
[1] = molecular target: ATP-dependent 6-phosphofructokinase (Trypanosoma brucei brucei) (UniProt O15648); assay: qHTS Assay to Find Inhibitors of T. brucei phosphofructokinase: hit validation (AID 492961);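 note: luminescence reports ADP formed as PFK phosphorylates fructose-6-phosphate with ATP; % is set by controls: 0 for no effect and ±100 for the full control effect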
ATP-dependent 6-phosphofructokinase (Trypanosoma brucei brucei), sequence (O15648 whole entry, looked up): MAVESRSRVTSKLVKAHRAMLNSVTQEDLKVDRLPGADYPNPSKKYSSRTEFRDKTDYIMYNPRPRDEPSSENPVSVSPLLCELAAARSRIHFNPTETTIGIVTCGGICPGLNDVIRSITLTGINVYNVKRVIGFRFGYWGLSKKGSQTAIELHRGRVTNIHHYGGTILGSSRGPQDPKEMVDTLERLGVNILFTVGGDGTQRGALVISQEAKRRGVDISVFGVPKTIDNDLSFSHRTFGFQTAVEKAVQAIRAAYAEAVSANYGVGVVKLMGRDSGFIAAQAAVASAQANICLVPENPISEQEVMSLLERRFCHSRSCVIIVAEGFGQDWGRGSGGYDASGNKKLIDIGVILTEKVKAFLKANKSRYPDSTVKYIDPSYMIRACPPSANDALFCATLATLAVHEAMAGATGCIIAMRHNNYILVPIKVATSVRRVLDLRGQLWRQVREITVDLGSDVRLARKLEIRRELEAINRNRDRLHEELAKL
Method in brief: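 PFK 1.25 nM, F6P 0.5 mM, ATP 0.1 mM, MgCl2 5 mM, 0.1 M TEA pH 8.0, Tween20 0.01%, BSA 0.1%; 45 min RT. ADP-Glo two-step detection, luminescence. qHTS titration; curve fitting with curve-class categorization.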

[2] = qHTS profiling for inhibitors of Plasmodium falciparum proliferation (AID 504749); note: potency is the fitted concentration of half-maximal effect;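 for activity, negative = inhibition: 0% = DMSO vehicle and full inhibition = artemisinin control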; for all read-outs here: nearly all actives have a fitted effect of over 60% in size; details: P. falciparum in erythrocytes, SYBR Green DNA, 72 h; for activity, negative = inhibition: at 28.7 µM (top of the series)
Method in brief: (§1)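 Quantitative HTS: compounds pinned into medium, infected erythrocytes added (0.3% parasitemia, 2.5% hematocrit), 72 h culture at 37 C under 5% CO2. Saponin/Triton lysis with SYBR Green I, overnight RT, then fluorescence read.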

[3] = tested on: AA1029; assay: as above; details: P. falciparum in erythrocytes, SYBR Green DNA, 72 h; series mostly up to 28.7 µM
Method in brief: as §1

[4] = tested on: AS120; assay: as above; details: P. falciparum in erythrocytes, SYBR Green DNA, 72 h; series mostly up to 28.7 µM
Method in brief: as §1

[5] = tested on: ATS189; assay: as above; details: P. falciparum in erythrocytes, SYBR Green DNA, 72 h; series mostly up to 28.7 µM
Method in brief: as §1

[6] = tested on: CP185; assay: as above; details: P. falciparum in erythrocytes, SYBR Green DNA, 72 h; series mostly up to 28.7 µM
Method in brief: as §1

[7] = tested on: CP191; assay: as above; details: P. falciparum in erythrocytes, SYBR Green DNA, 72 h; series mostly up to 28.7 µM
Method in brief: as §1

[8] = tested on: CP192; assay: as above; details: P. falciparum in erythrocytes, SYBR Green DNA, 72 h; series mostly up to 28.7 µM
Method in brief: as §1

[9] = tested on: CP211; assay: as above; details: P. falciparum in erythrocytes, SYBR Green DNA, 72 h; series mostly up to 28.7 µM
Method in brief: as §1

[10] = tested on: CP217; assay: as above; details: P. falciparum in erythrocytes, SYBR Green DNA, 72 h; series mostly up to 28.7 µM
Method in brief: as §1

[11] = tested on: CP238; assay: as above; details: P. falciparum in erythrocytes, SYBR Green DNA, 72 h; series mostly up to 28.7 µM
Method in brief: as §1

[12] = tested on: CP252; assay: as above; details: P. falciparum in erythrocytes, SYBR Green DNA, 72 h; series mostly up to 28.7 µM
Method in brief: as §1

[13] = tested on: CP262; assay: as above; details: P. falciparum in erythrocytes, SYBR Green DNA, 72 h; series mostly up to 28.7 µM
Method in brief: as §1

[14] = tested on: CP265; assay: as above; details: P. falciparum in erythrocytes, SYBR Green DNA, 72 h; series mostly up to 28.7 µM
Method in brief: as §1

[15] = tested on: CP286; assay: as above; details: P. falciparum in erythrocytes, SYBR Green DNA, 72 h; series mostly up to 28.7 µM
Method in brief: as §1

[16] = tested on: Dd2; assay: as above; details: P. falciparum in erythrocytes, SYBR Green DNA, 72 h; series mostly up to 28.7 µM
Method in brief: as §1

[17] = tested on: ECU; assay: as above; details: P. falciparum in erythrocytes, SYBR Green DNA, 72 h; series mostly up to 28.7 µM
Method in brief: as §1

[18] = tested on: FAB9; assay: as above; details: P. falciparum in erythrocytes, SYBR Green DNA, 72 h; series mostly up to 28.7 µM
Method in brief: as §1

[19] = tested on: HB3; assay: as above; details: P. falciparum in erythrocytes, SYBR Green DNA, 72 h; series mostly up to 28.7 µM
Method in brief: as §1

[20] = tested on: N140; assay: as above; details: P. falciparum in erythrocytes, SYBR Green DNA, 72 h; series mostly up to 28.7 µM
Method in brief: as §1

C[C@@H](O)[C@@H]1C(=O)N2C(C(=O)O)=C([C@H]3CCCO3)S[C@H]12
inactive: Potency [1] | activity, negative = inhibition ([2]; parasite line A) -3.21% | activity, negative = inhibition ([2]; parasite line B) 2.27% | Potency [3] | Potency [4] | Potency [5] | Potency [6] | Potency [7] | Potency [8] | Potency [9] | Potency [10] | Potency [11] | Potency [12] | Potency [13] | Potency [14] | Potency [15] | Potency [16] | Potency [17] | Potency [18] | Potency [19] | Potency [20]

CCN(CC)CC(=O)Nc1c(C)cc(C)cc1C
inactive: Potency [1] | activity, negative = inhibition ([2]; parasite line A) 2.56% | activity, negative = inhibition ([2]; parasite line B) 6.57% | Potency [3] | Potency [4] | Potency [5] | Potency [6] | Potency [7] | Potency [8] | Potency [9] | Potency [10] | Potency [11] | Potency [12] | Potency [13] | Potency [14] | Potency [15] | Potency [16] | Potency [17] | Potency [18] | Potency [19] | Potency [20]

OCC(CO)NC1C[C@](O)(CO)[C@@H](O)[C@H](O)[C@H]1O (stereo partly specified)
inactive: Potency [1] | activity, negative = inhibition ([2]; parasite line A) 8.78% | activity, negative = inhibition ([2]; parasite line B) 9.25% | Potency [3] | Potency [4] | Potency [5] | Potency [6] | Potency [7] | Potency [8] | Potency [9] | Potency [10] | Potency [11] | Potency [12] | Potency [13] | Potency [14] | Potency [15] | Potency [16] | Potency [17] | Potency [18] | Potency [19] | Potency [20]

O=C(O)c1ccc(N[C@@H]2OC[C@@H](O)[C@@H](O)[C@@H]2O)cc1
inactive: Potency [1] | activity, negative = inhibition ([2]; parasite line A) 8.43% | activity, negative = inhibition ([2]; parasite line B) 9.05% | Potency [3] | Potency [4] | Potency [5] | Potency [6] | Potency [7] | Potency [8] | Potency [9] | Potency [10] | Potency [11] | Potency [12] | Potency [13] | Potency [14] | Potency [15] | Potency [16] | Potency [17] | Potency [18] | Potency [19] | Potency [20]

OCC1OC(O)C(O)C(O)C1O (stereo unspecified)
inactive: Potency [1] | activity, negative = inhibition ([2]; parasite line A) -3.4% | activity, negative = inhibition ([2]; parasite line B) 8.64% | Potency [3] | Potency [4] | Potency [5] | Potency [6] | Potency [7] | Potency [8] | Potency [9] | Potency [10] | Potency [11] | Potency [12] | Potency [13] | Potency [14] | Potency [15] | Potency [16] | Potency [17] | Potency [18] | Potency [19] | Potency [20]

O=C(O)Cc1sc(-c2ccc(Cl)cc2)nc1-c1ccccc1
inactive: Potency [1] | activity, negative = inhibition ([2]; parasite line A) 4.11% | activity, negative = inhibition ([2]; parasite line B) -3.92% | Potency [3] | Potency [4] | Potency [5] | Potency [6] | Potency [7] | Potency [8] | Potency [9] | Potency [10] | Potency [11] | Potency [12] | Potency [13] | Potency [14] | Potency [15] | Potency [16] | Potency [17] | Potency [18] | Potency [19] | Potency [20]

CO/N=C(/C(=O)N[C@@H]1C(=O)N2C(C(=O)O)=C(CSc3cnns3)CS[C@H]12)c1csc(N)n1
inactive: Potency [1] | activity, negative = inhibition ([2]; parasite line A) 8.36% | activity, negative = inhibition ([2]; parasite line B) 11.8% | Potency [3] | Potency [4] | Potency [5] | Potency [6] | Potency [7] | Potency [8] | Potency [9] | Potency [10] | Potency [11] | Potency [12] | Potency [13] | Potency [14] | Potency [15] | Potency [16] | Potency [17] | Potency [18] | Potency [19] | Potency [20]

CO/N=C(/C(=O)N[C@@H]1C(=O)N2C(C(=O)O)=C(CSC(=O)c3ccco3)CSC12)c1csc(N)n1 (stereo partly specified)
inactive: Potency [1] | activity, negative = inhibition ([2]; parasite line A) 2.76% | activity, negative = inhibition ([2]; parasite line B) 0.141% | Potency [3] | Potency [4] | Potency [5] | Potency [6] | Potency [7] | Potency [8] | Potency [9] | Potency [10] | Potency [11] | Potency [12] | Potency [13] | Potency [14] | Potency [15] | Potency [16] | Potency [17] | Potency [18] | Potency [19] | Potency [20]

C=C1/C(=C\C=C2/CCC[C@]3(C)[C@@H]([C@H](C)/C=C/[C@@H](O)C4CC4)CC[C@@H]23)C[C@@H](O)C[C@@H]1O
inactive: Potency [1] | activity, negative = inhibition ([2]; parasite line A) -4.72% | activity, negative = inhibition ([2]; parasite line B) -23.6% | Potency [3] | Potency [5] | Potency [6] | Potency [7] | Potency [8] | Potency [9] | Potency [10] | Potency [11] | Potency [12] | Potency [13] | Potency [15] | Potency [16] | Potency [17] | Potency [18] | Potency [19] | Potency [20]

C[C@]12CC[C@@H]3c4ccc(O)cc4C[C@@H](CCCCCCCCCS(=O)CCCC(F)(F)C(F)(F)F)C3[C@@H]1CC[C@@H]2O (stereo partly specified)
active: Potency ([2]; parasite line A) 11.2 µM | Potency ([2]; parasite line B) 10 µM | Potency [3] 7.08 µM | Potency [4] 2.51 µM | Potency [5] 7.94 µM | Potency [6] 8.91 µM | Potency [7] 7.94 µM | Potency [10] 8.91 µM | Potency [11] 7.94 µM | Potency [12] 8.91 µM | Potency [14] 11.2 µM | Potency [15] 11.2 µM | Potency [16] 7.08 µM | Potency [17] 3.55 µM | Potency [18] 8.91 µM | Potency [19] 5.01 µM | Potency [20] 2.24 µM
inactive: Potency [1] | Potency [13]
